Results on 19 molecules are retold here after PubChem BioAssay.

Assay [1] is described as follows: antimalarial activity against Dd2 strain (AID 2302;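 active = growth inhibition above 50% at the single 2 µM test dose, taken to imply half-maximal potency below 2 µM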;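 also: 0% = DMSO untreated growth and 100% = chloroquine plus artemisinin killed control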). The following applies: P. falciparum Dd2 in RBCs, LDH growth readout, 72 h; at 2 µM; stronger effect = higher value.
Assay [2] is described as follows: HepG2 cytotoxicity, primary screen, cytotoxicity control for P. falciparum antimalarial project, cell-based, ATP luminescence (AID 2303;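 active = inhibition above 50%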;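 also: 0% = DMSO wells and 100% = digitonin-killed cells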). The following applies: HepG2 viability, 24-48 h, at 10 µM, stronger effect = higher value.
Assay [3] addresses L-lactate dehydrogenase (Plasmodium falciparum (isolate CDC / Honduras)) (UniProt Q27743). The assay can be described thus: PfLDH activity inhibition – cell lysate, 3D7 strain, counter-screen for P. falciparum growth inhibition project (AID 2304).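 Also: 0% = vehicle and 100% = reference inhibitor.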 Conditions: P. falciparum 3D7 crude extract, LDH APAD/NBT absorbance; at 2 µM; stronger effect = higher value. (In general: Counterscreens check selectivity or assay interference.)

Assay [4] can be described thus: inhibition of 3D7 malaria parasite growth – strain 3D7 (AID 2306).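 Also: 0% = DMSO wells and 100% = chloroquine plus artemisinin control wells.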 Conditions: P. falciparum 3D7 erythrocytic growth, LDH absorbance, 72 h; at 2 µM; stronger effect = higher value.
Assay [5] concerns the target Calcium-dependent protein kinase 1 (Plasmodium falciparum (isolate 3D7)) (UniProt P62344). The assay can be described thus: PfCDPK1 kinase inhibitors, biochemical, TCAMS library (AID 1159585; cut-off not given, nearly all actives have IC50 up to about 0.98 µM;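 also: inhibitors leave more ATP so luminescence rises with inhibition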). Conditions: recombinant PfCDPK1, Kinase-Glo ATP depletion luminescence. Background: In Kinase-Glo more light means more ATP remaining.
Assay [6] addresses Plasmodium falciparum protein kinase 6 (PK6, PF3D7_1337100) (UniProt Q8IDW1). The assay can be described thus: PfPK6 kinase inhibitors, biochemical, TCAMS library (AID 1159586). Conditions: recombinant PfPK6, Kinase-Glo ATP depletion luminescence.
For assay [7], the target named is Protein kinase 7 (PK7), Plasmodium falciparum 3D7 (PF3D7_0213400) (UniProt Q7YTF7). The assay can be described thus: inhibition of Plasmodium PK7 catalytic activity – biochemical, TCAMS antimalarial set, Kinase-Glo luminescence (AID 1159587). Conditions: recombinant PfPK7, Kinase-Glo ATP depletion luminescence.
Chain of Protein kinase 7 (PK7), Plasmodium falciparum 3D7 (PF3D7_0213400) (Q7YTF7 1-343): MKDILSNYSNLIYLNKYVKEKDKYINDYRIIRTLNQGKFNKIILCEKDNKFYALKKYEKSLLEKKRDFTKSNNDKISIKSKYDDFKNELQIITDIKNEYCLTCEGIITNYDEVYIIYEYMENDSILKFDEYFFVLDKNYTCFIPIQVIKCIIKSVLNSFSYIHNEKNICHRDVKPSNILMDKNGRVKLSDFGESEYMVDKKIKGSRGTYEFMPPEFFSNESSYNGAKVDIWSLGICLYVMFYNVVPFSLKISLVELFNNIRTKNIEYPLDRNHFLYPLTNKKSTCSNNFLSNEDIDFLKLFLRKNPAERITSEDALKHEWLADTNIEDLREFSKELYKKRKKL
Assay [8] has as its target Calcium-dependent protein kinase 4 (Plasmodium falciparum (isolate 3D7)) (UniProt Q8IBS5). The assay can be described thus: PfCDPK4 kinase inhibitors, biochemical, TCAMS library (AID 1159588; cut-off not given, nearly all actives have IC50 up to about 0.91 µM). The following applies: recombinant PfCDPK4, Kinase-Glo ATP depletion luminescence.

Values joined by “and” are separate entries in the source; they are usually repeats but may differ in a detail not shown here. Equal entries are not always repeated. Unmarked numbers belong to inactive results. For some assays here: Results with a measured potency or affinity are listed apart. Active and inactive are the calls of the source. Unless noted, no rule for the calls is given here.

Chain of Calcium-dependent protein kinase 4 (Plasmodium falciparum (isolate 3D7)) (Q8IBS5 whole entry, looked up): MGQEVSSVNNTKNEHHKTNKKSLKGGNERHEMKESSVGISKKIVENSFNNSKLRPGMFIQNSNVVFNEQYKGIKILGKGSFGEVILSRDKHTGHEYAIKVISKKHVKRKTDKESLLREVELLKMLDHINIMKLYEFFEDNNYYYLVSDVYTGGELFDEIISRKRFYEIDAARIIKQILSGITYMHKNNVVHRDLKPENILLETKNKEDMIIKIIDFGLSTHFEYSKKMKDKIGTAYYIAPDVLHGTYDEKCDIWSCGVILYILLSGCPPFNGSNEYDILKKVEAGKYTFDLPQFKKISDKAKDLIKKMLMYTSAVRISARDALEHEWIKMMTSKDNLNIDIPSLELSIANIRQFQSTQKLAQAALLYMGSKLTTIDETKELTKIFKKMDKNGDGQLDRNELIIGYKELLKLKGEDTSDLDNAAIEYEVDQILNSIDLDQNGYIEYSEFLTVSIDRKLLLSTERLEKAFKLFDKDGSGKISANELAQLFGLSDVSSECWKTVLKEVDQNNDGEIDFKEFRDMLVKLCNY
Chain of Plasmodium falciparum protein kinase 6 (PK6, PF3D7_1337100) (Q8IDW1 1-305): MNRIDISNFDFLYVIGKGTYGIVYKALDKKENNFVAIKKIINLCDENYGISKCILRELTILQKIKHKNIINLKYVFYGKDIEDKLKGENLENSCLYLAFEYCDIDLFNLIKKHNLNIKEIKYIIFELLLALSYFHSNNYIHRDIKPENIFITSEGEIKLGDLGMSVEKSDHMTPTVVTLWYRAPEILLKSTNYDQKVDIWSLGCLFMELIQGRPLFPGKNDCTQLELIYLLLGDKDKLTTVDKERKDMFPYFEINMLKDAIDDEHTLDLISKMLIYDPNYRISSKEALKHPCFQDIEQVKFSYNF
Chain of L-lactate dehydrogenase (Plasmodium falciparum (isolate CDC / Honduras)) (Q27743 whole entry, looked up): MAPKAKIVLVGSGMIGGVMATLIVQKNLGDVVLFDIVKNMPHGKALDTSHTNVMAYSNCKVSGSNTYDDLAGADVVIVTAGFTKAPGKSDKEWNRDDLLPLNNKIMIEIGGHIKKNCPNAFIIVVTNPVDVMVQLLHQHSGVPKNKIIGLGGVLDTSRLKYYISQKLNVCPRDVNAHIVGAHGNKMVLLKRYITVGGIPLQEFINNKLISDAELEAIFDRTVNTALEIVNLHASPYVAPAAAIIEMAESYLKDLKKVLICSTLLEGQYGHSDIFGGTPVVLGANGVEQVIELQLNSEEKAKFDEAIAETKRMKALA
Chain of Calcium-dependent protein kinase 1 (Plasmodium falciparum (isolate 3D7)) (P62344 whole entry, looked up): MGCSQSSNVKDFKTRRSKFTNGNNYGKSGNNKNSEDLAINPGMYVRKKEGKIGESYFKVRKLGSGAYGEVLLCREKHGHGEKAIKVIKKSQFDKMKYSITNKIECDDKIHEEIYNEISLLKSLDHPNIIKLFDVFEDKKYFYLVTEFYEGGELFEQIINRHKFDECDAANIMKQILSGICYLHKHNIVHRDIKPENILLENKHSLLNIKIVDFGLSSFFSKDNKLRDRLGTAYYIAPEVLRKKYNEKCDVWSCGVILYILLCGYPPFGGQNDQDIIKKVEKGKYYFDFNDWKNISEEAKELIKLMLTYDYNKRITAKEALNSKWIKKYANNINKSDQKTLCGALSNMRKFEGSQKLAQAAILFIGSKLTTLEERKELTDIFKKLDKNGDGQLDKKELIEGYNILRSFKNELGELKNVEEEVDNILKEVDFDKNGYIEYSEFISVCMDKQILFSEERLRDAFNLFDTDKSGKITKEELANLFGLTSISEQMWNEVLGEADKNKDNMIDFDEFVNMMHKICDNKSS

For the molecule `CCCC(C)Nc1nc(C)cc(N[C@@H](CC(C)C)C(=O)NCCOc2ccccc2)n1` (some centres not stated), the growth inhibition is 28% in assay [1] and 93% (active) in assay [4]. Also, the figures for the inhibition in assay [2] and in assay [3] were 15% and 1%, respectively. Further, the outcome in assay [5], in assay [6], in assay [7] and in assay [8] was inactive.

Take `CCN(CC(C)O)C(=O)c1ccc(-c2ccc(-c3nc4c(C)cccc4[nH]3)cc2)cc1` (configuration not stated): the growth inhibition is 13% in assay [1] and 94% (active) in assay [4]. The inhibition (in general, the drop in the measured response relative to a control, in per cent) in assay [2] was 18%; in assay [3], -5%. In addition, the result in assay [5], in assay [6], in assay [7] and in assay [8] was inactive.

Take `O=C(c1ccc(Cl)cc1)N1CCOC(CCN2CCC(c3ccccc3)CC2)(c2ccc(Cl)c(Cl)c2)C1` (configuration not stated): the growth inhibition is 68% (active) in assay [1] and 98% (active) in assay [4]. In addition, the inhibition in assay [2] was 19%; in assay [3] it was 3%. Further, the result in assay [5], in assay [6], in assay [7] and in assay [8] was inactive.

As to `O=C(Nc1ccc(CN2CCN(S(=O)(=O)c3ccc(Cl)s3)CC2)cc1)c1cccs1`, the growth inhibition in assay [1] was 87% (active); in assay [4] it was 92% (active). In addition, the inhibition in assay [2] was 14%; in assay [3] it was 2%. Besides, the result in assay [5], in assay [6], in assay [7] and in assay [8] was inactive.

`O=C(/C=C/c1ccc(Cl)c(Cl)c1)NCCCCCN1CCCN(C(=O)Nc2cccc(F)c2)CC1`: the growth inhibition in assay [1] is 4%; in assay [4], 97% (active). The inhibition in assay [2] is 20%; in assay [3] it was -3%. Further, the result in assay [5], in assay [6], in assay [7] and in assay [8] was inactive.

Consider `O=C(/C=C/c1ccc(Cl)c(Cl)c1)NCCCCCN1CCC(NC(=O)Nc2cccc(C(F)(F)F)c2)CC1`, for which the values for the growth inhibition in assay [1] and in assay [4] were 11% and 102% (active), respectively. Also, the inhibition was 61% (active) in assay [2] and 4% in assay [3]. Also, the outcome in assay [5], in assay [6], in assay [7] and in assay [8] was inactive.

Turning to `CC(CNC(=O)c1cc2c(Cl)cc(Cl)cc2[nH]1)CNc1cc(=O)c2ccccc2[nH]1` (configuration not stated), the results for the growth inhibition in assay [1] and in assay [4] were 11% and 97% (active), respectively. In addition, the inhibition in assay [2] was 11%; in assay [3], 5%. Also, the outcome in assay [5], in assay [6], in assay [7] and in assay [8] was inactive.

Turning to `CC(C)CNCc1cccc(-c2cccc(CNCCCN3CCN(C)CC3)c2)c1`, the growth inhibition in assay [1] was 7%; in assay [4], 88% (active). The figures for the inhibition in assay [2] and in assay [3] were 5% and 1%, respectively. The outcome in assay [5], in assay [6], in assay [7] and in assay [8] was inactive.

Consider `Cc1cc(=O)c(-c2ccc(Oc3cccc(C(F)(F)F)c3)cc2)c(C)[nH]1`, for which the growth inhibition is 95% (active) and 97% (active) in assay [1]; 96% (active) and 97% (active) in assay [4]. For the same molecule, the inhibition in assay [2] was 8% and 14%; in assay [3] it was -2% and -1%. The result in assay [5], in assay [6], in assay [7] and in assay [8] was inactive.

On to `Cc1cc(C2CCN(CCCCNC(=O)c3ccc(NC(=O)c4ccc(Cl)cc4)cc3)CC2)c(C)cc1OCc1cccnc1`, for which the growth inhibition in assay [1] is 90% (active); in assay [4], 101% (active). Further, the inhibition in assay [2] is 39%; in assay [3] it was 0%. Besides, the result in assay [5], in assay [6], in assay [7] and in assay [8] was inactive.

Regarding `CC(=O)N1N=C(c2ccc(Cl)cc2)Sc2c1nc(C1CCCCC1)n2C(C)=O`, the growth inhibition in assay [1] was 67% (active); in assay [4], 103% (active). In addition, the results for the inhibition in assay [2] and in assay [3] were 1% and -1%, respectively. The result in assay [5], in assay [6], in assay [7] and in assay [8] was inactive.

As to `CN(C)CCNC(=O)N1CCCN(c2ncnc3cc(-c4ccccc4)sc23)CC1`, the growth inhibition in assay [1] was 37%; in assay [4], 96% (active). The inhibition in assay [2] and in assay [3] was 5% throughout. Moreover, the outcome in assay [5], in assay [6], in assay [7] and in assay [8] was inactive.

Turning to `NC1=NC(c2ccccc2)(c2ccccc2)C(=O)N1CC1CCC1`, the growth inhibition in assay [1] is 74% (active); in assay [4], 96% (active). The figures for the inhibition in assay [2] and in assay [3] were 17% and 3%, respectively. Moreover, the outcome in assay [5], in assay [6], in assay [7] and in assay [8] was inactive.

Consider `Oc1ccc(Cl)cc1CN1CCCC(COC(c2ccc(F)cc2)c2ccc(F)cc2)C1` (configuration not stated), for which the growth inhibition was 100% (active) in assay [1] and 98% (active) in assay [4]. Further, the values for the inhibition in assay [2] and in assay [3] were 20% and 3%, respectively. Also, the outcome in assay [5], in assay [6], in assay [7] and in assay [8] was inactive.

Consider `Cc1cccc2[nH]c(-c3ccc(-c4ccc(CN5CCCCC5CO)cc4)cc3)nc12` (configuration not stated), for which the growth inhibition was 76% (active) in assay [1] and 100% (active) in assay [4]. Also, the inhibition was 32% in assay [2] and 1% in assay [3]. Moreover, the result in assay [5], in assay [6], in assay [7] and in assay [8] was inactive.

Turning to `Oc1ccccc1CN(CCCN(Cc1ccccn1)Cc1ccccc1O)Cc1ccccn1`, the growth inhibition in assay [1] and in assay [4] was 92% (active) throughout. In addition, the inhibition in assay [2] is 64% (active); in assay [3], 3%. Moreover, the result in assay [5], in assay [6], in assay [7] and in assay [8] was inactive.

In the case of `O=C(Nc1ccc2c(c1)CCN2C1CCN(Cc2cccc3cc[nH]c23)C1)c1ccco1` (configuration not stated), the growth inhibition in assay [1] was 86% (active); in assay [4] it was 88% (active). Besides, the inhibition is -1% in assay [2] and 2% in assay [3]. The outcome in assay [5], in assay [6], in assay [7] and in assay [8] was inactive.

Take `O=C(Nc1cccc(CN2CCN(Cc3ccc(O)cc3)CC2)c1)c1ccc(Cl)c(Cl)c1`: the growth inhibition in assay [1] is 95% (active); in assay [4], 102% (active). Moreover, the figures for the inhibition in assay [2] and in assay [3] were 30% and 2%, respectively. The outcome in assay [5], in assay [6], in assay [7] and in assay [8] was inactive.

As to `CCN(CC)c1cc(C)c2cc(NC(=O)c3cc(=O)c4ccccc4o3)ccc2n1`, the figures for the growth inhibition in assay [1] and in assay [4] were 67% (active) and 97% (active), respectively. For the same molecule, the inhibition in assay [2] is 14%; in assay [3], 1%. Moreover, the outcome in assay [5], in assay [6], in assay [7] and in assay [8] was inactive.
